PubChem BioAssay (NCI)
The panel holds about 83,000 compounds, 20% with a hit somewhere; the sample as a whole holds those more often.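 Step 1: grow cells in 96-well plates. Step 2: add test compound at a single concentration. Step 3: incubate 48 h. Step 4: record percent growth.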 A number with no mark means an inactive call. Activity calls are given as the source filed them. How the source made its calls: active means growth percent below 10; inactive means the rest.

What was measured:
Test in all cases: NCI-60 one-dose screen, 48 h (100 = growth as untreated, 0 = no growth, -100 = all killed)
Conditions in all cases: 10 µM unless noted
[1] = system: NCI-H23 lung
[2] = system: NCI-H226 lung
[3] = system: NCI-H322M lung
[4] = system: HOP-62 NSCLC
[5] = system: NCI-H460 lung
[6] = system: HOP-92 NSCLC
[7] = system: NCI-H522 lung
[8] = system: A549/ATCC NSCLC
[9] = system: 786-0 renal
[10] = system: COLO 205 colon
[11] = system: DU-145 prostate
[12] = system: K-562 leukemia
[13] = system: MALME-3M melanoma
[14] = system: MDA-MB-231 breast
[15] = system: RXF 393 renal
[16] = system: SF-268 CNS
[17] = system: SF-295 CNS
[18] = system: SF-539 CNS
[19] = system: M14 melanoma

| SMILES | growth [1] | growth [2] | growth [3] | growth [4] | growth [5] | growth [6] | growth [7] | growth [8] | growth [9] | growth [10] | growth [11] | growth [12] | growth [13] | growth [14] | growth [15] | growth [16] | growth [17] | growth [18] | growth [19] |
| --- | --- | --- | --- | --- | --- | --- | --- | --- | --- | --- | --- | --- | --- | --- | --- | --- | --- | --- | --- |
| COc1cccc(-c2nn(-c3ccccc3)cc2-c2ccnc(NCCCNS(=O)(=O)c3ccc(C(F)(F)F)cc3)c2)c1 | 28.6% | 36.6% | 68.6% | 61.3% | 25.4% | 5.37% (active) | 17.4% | 24.4% | 16.1% | -1.71% (active) | 59.6% | 8.17% (active) | 25.8% | 6.9% (active) | -7.54% (active) | 43.9% | 14.5% | 46.4% | 22.1% |
| O=S(=O)(NCCNc1cc(-c2cn(-c3ccccc3)nc2-c2cccc(O)c2)ccn1)c1ccc(F)cc1 | 33.6% | 45.1% | 58.7% | 48% | 22.9% | 35.7% | 4.98% (active) | 26.9% | -9.01% (active) | -49.3% (active) | 55.3% | 1.3% (active) | 14.5% | -9.05% (active) | 35% | 40.4% | 10.4% | 44.4% | 14.2% |
| CCc1ccccc1NC(=O)c1sc2nc3c(cc2c1N)CCCC3 | 52.7% | 73.4% | 74.9% | 35.6% | 20.6% | 37.1% | 15% | 36.7% | 44.1% | 36% | 51.7% | 12.1% | 55.7% | 51.3% | 49.8% | 49.2% | 29.6% | 13.9% | 24.1% |
| c1ccc(-c2nc(Nc3ccc(-c4nc5ccccc5[nH]4)cc3)nc(N3CCOCC3)n2)cc1 | -59.1% (active) | -19.3% (active) | -0.466% (active) | -64.5% (active) | -67.3% (active) | -66.3% (active) | -68.2% (active) | -68.4% (active) | -88.9% (active) | -68.8% (active) | -27.8% (active) | -30.1% (active) | -77.3% (active) | -63.3% (active) | -75.1% (active) | -43.4% (active) | -76.4% (active) | -76.8% (active) | -80.7% (active) |
| CC1(c2ccccc2)OC1C(=O)O (configuration not stated) | 94.1% | 104% | 97.9% | 107% | 107% | 119% | 97.8% | 105% | 99.7% | 115% | 108% | 111% | 88.5% | 110% | 103% | 106% | 101% | 96.1% | 95.2% |
| O=S(=O)(NCCNc1cc(-c2cn(-c3ccccc3)nc2-c2cccc(O)c2)ccn1)c1ccc(Br)cc1 | 39.4% | 45% | 50.8% | 40.4% | 26% | 33.3% | 31.9% | 27.2% | 2.12% (active) | -64% (active) | 52.2% | 3.66% (active) | 43.2% | 4.31% (active) | 40.1% | 36.1% | 7.27% (active) | 46.2% | 20.3% |
| COC(=O)[C@]12CC[C@@H](C)[C@H](C)[C@@H]1C1=CC[C@@H]3[C@@]4(C)C[C@@H](OC(C)=O)[C@H](O)[C@@](C)(COC(C)=O)[C@@H]4[C@H](O)C[C@@]3(C)[C@]1(C)CC2 | -83.3% (active) | -57.8% (active) | -92.6% (active) | -84% (active) | -86.9% (active) | -67.4% (active) | -81.6% (active) | -86.2% (active) | -81.9% (active) | -81.3% (active) | -91.9% (active) | -10.7% (active) | -70.5% (active) | -68% (active) | -79.2% (active) | -71.9% (active) | -91.8% (active) | -85.1% (active) | -73.3% (active) |
| Nc1c(C(=O)Nc2cccc3ccccc23)sc2nc3c(cc12)CCCC3 | 23.1% | 63.1% | 51.7% | 29.9% | 16.4% | 44% | 11.7% | 17.8% | 34.7% | -3.36% (active) | 19.3% | 9.59% (active) | 78% | 33.2% | 27.4% | 50.1% | 14.6% | 8.91% (active) | 7.77% (active) |
